High-throughput results (PubChem BioAssay)
Shiga inhibitor: blocks Shiga toxin action in Vero cells. Vero cells, Shiga toxin protein synthesis inhibition reporter. inhibition, % at 38.7 µM. hit rate 9.2% among 290,000. AID 2315; in the data active means inhibition mostly above about 28%, no sharp cut-off; inactive means mostly below about 43%; further: 0% is about no effect
CHX counter: affects cycloheximide protein synthesis inhibition readout, counter-screen | cell reporter, cycloheximide protein synthesis inhibition counterscreen | max response, % | hit rate 12% among 300,000 | AID 2314; in the data active means max response mostly above about 13%, no sharp cut-off; inactive means mostly below about 14%; further: read at 38.3 µM for the half of the compounds with a filed dose; 0% is about no effect
NS1 function inh: blocks influenza NS1 protein function | Potency, µM (highest dose often 46.1 µM), without a hit: at the highest dose activity, positive = more growth | hit rate 0.4% among 270,000; calls by dose curve; further: potency means the concentration at half of the fitted maximal effect; actives are rising curves; nearly all actives have a fitted effect of over 50% in size
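In this qHTS, NS1 from influenza A is expressed in budding yeast, where it slows growth. Cells are switched from glucose to 2% galactose medium (pH 6.0, -URA), treated with compound, and growth recovery is read at OD600.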
Giardia FBPA inh: blocks Giardia fructose-bisphosphate aldolase activity; A8B2U2; purified Giardia FBPA; Potency, µM (titrated, usually from 59.6 µM), for the others: at the highest dose activity, negative = inhibition, actives largely listed as inhibitors; hit rate 0.71% among 290,000; further: potency means the concentration at half of the fitted maximal effect; on the % scale 0 is the no-effect control and ±100 the full control effect; nearly all actives have a fitted effect of over 55% in size
Target sequence (A8B2U2 whole entry, looked up): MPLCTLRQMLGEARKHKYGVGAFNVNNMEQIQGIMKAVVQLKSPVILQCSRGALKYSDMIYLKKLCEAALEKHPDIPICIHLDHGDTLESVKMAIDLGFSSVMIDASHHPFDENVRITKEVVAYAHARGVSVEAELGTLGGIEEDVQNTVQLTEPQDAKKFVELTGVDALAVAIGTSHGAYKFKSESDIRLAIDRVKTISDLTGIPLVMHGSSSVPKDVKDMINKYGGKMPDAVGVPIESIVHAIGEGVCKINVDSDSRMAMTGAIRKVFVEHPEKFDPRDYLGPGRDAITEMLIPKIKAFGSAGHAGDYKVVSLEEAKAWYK
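Giardia FBPA (40 nM reagent) was preincubated 10 min at RT with compound (up to 57.5 uM final), then substrate plus GAPDH/TPI/NAD/arsenate coupling system with diaphorase/resazurin was added; resorufin fluorescence (525/598 nm) was read after 20 min.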
LmPK inhibitor: inhibitors of Leishmania mexicana pyruvate kinase | Q27686 | Potency, µM (titrated, usually from 57.5 µM), without a hit: at the highest dose activity change, negative = inhibition, actives largely listed as inhibitors | purified LmPK, Kinase-Glo ATP luminescence, 1 h | hit rate 0.37% among 290,000; further: potency means the concentration at half of the fitted maximal effect; on the % scale 0 is the no-effect control and ±100 the full control effect
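0.1 nM LmPK, 0.5 mM PEP, 0.1 mM ADP; 50 mM imidazole pH 7.2, 7 mM MgCl2, 50 mM KCl; 1 h RT. Kinase-Glo luminescence readout, normalized to no-enzyme (full inhibition) and uninhibited wells.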
The depositor's hits bear a star; [ ] = dose if it differs, or a comment. In the library only some 14% were active in any assay of this set; here they are far more common. Unless noted, the call rests on the fitted dose curve; in most records, active means well fitted curve in the direction sought with a large enough effect; inconclusive means small, poorly fitted or top-dose-only effect, or another doubt; inactive means no such curve, though single readings can be large; an effect the other way counts as inactive or inconclusive.

CN1CCc2nc(SCC(=O)Nc3cccc(F)c3)c(C#N)c(-c3cccs3)c2C1 was read as Shiga inhibitor 52.8*, CHX counter 36.7, NS1 function inh 26.4%, Giardia FBPA inh -25.4% and LmPK inhibitor 1.2%.
`Cc1ccc(-n2ncc3c2CC(C)(C)CC3NC(=O)CCN2CCCCC2=O)cc1` (stereo unspecified) gave Shiga inhibitor -7.1, CHX counter -2.0, NS1 function inh -7.1% and LmPK inhibitor -7.0%.
`CCOC(=O)Cc1csc(NC(=O)c2cccs2)n1` gave Shiga inhibitor 29.7, CHX counter 23.9*, NS1 function inh -50.4%, Giardia FBPA inh -3.9% and LmPK inhibitor -23.6%.
Screening Cc1ccc(C(=O)N/C(=C\c2ccccc2)C(=O)NCCN2CCOCC2)cc1 returned Shiga inhibitor -6.0, CHX counter 1.5, NS1 function inh 9.0%, Giardia FBPA inh -3.9% and LmPK inhibitor -3.0%.
O=C(N/N=C/c1ccccc1[N+](=O)[O-])c1ccncc1 was read as Shiga inhibitor 39.7*, CHX counter 20.9*, NS1 function inh 1.9%, Giardia FBPA inh 0.3% and LmPK inhibitor -1.8%.
Cc1cccc(NC(=O)[C@@H]2CCCN2C(=O)OC(C)(C)C)c1C was read as Shiga inhibitor -3.9, CHX counter -1.3, NS1 function inh 2.5%, Giardia FBPA inh -6.0% and LmPK inhibitor -4.9%.
For Cc1ccc(NC(=O)CN2C(=O)NC(C)(c3ccc(Cl)cc3)C2=O)cc1 (stereo unspecified) the results were Shiga inhibitor 19.5, CHX counter -4.8, NS1 function inh 3.0%, Giardia FBPA inh -3.4% and LmPK inhibitor 1.1%.
O=C1OC(c2ccccc2)=C/C1=C/N1CCOCC1 was read as Shiga inhibitor 63.3*, CHX counter 17.4*, NS1 function inh 3.0%, Giardia FBPA inh -17.0% and LmPK inhibitor 5.2%.
COc1ccc(N=C(C)C2=C(O)CSC2=O)cc1 was read as Shiga inhibitor 45.4, CHX counter 39.8*, NS1 function inh -3.9%, Giardia FBPA inh -20.2% and LmPK inhibitor -1.7%.
For C(=C\c1ccccn1)/c1ccncc1 the results were Shiga inhibitor 77.8*, CHX counter 21.5*, NS1 function inh inconclusive, Giardia FBPA inh -9.7% and LmPK inhibitor -26.7%.
For COc1ccc(F)cc1S(=O)(=O)NCCCn1ccnc1 the results were Shiga inhibitor -6.4, CHX counter -0.6, NS1 function inh 4.4%, Giardia FBPA inh -10.1% and LmPK inhibitor 0.5%.
`CC1CC(C)CN(C(=O)C2CCN(S(=O)(=O)c3ccc4c(c3)CC(C)N4C(=O)C3CC3)CC2)C1` (stereo unspecified) gave Shiga inhibitor -2.9, CHX counter -2.1, NS1 function inh 4.5%, Giardia FBPA inh -0.5% and LmPK inhibitor -4.7%.
For CN(C)S(=O)(=O)c1cccc(C(=O)Nc2cc(Cl)cc(Cl)c2)c1 the results were Shiga inhibitor 39.9, CHX counter 1.6, NS1 function inh -15.7%, Giardia FBPA inh -1.4% and LmPK inhibitor 0.5%.
COCCCN=C1NN=C(c2cc(C)n(Cc3ccco3)c2C)CS1 was read as Shiga inhibitor 127.1*, CHX counter 40.1*, NS1 function inh inconclusive, Giardia FBPA inh -6.2% and LmPK inhibitor -3.7%.
`CN(C)/C=N/c1sc2c(c1C(N)=O)CCCC2` gave Shiga inhibitor 4.0, CHX counter 17.1, Giardia FBPA inh -0.6% and LmPK inhibitor -19.5%.
`Cc1ccc(-c2c(C)sc(=NC(=O)c3ccco3)n2C)cc1` gave Shiga inhibitor 97.0*, CHX counter 66.7*, NS1 function inh -63.7%, Giardia FBPA inh 0.2% and LmPK inhibitor 0.2%.
Screening O=C1c2ccccc2C(=O)N1CCc1csc(-c2ccccc2)n1 returned Shiga inhibitor 35.8*, CHX counter 18.2*, NS1 function inh -16.2%, Giardia FBPA inh -4.8% and LmPK inhibitor -7.3%.
`CCOc1ccc(-c2nc(CSCC(=O)NC3CC3)c(C)o2)cc1` gave Shiga inhibitor 2.4, CHX counter 21.5*, NS1 function inh -3.8% and LmPK inhibitor 5.1%.
Screening COc1cc(OC)cc(C2=Nn3c(nnc3-c3ccccc3O)SC2)c1 returned Shiga inhibitor -2.0, CHX counter 11.3 and Giardia FBPA inh 0.4%.
Nc1c(C(=O)Nc2ccccc2Cl)nnn1-c1ccc2c(c1)OCCO2 was read as Shiga inhibitor 65.3*, CHX counter 33.3*, NS1 function inh -1.7%, Giardia FBPA inh 3.2% and LmPK inhibitor 1.2%.
`Fc1ccccc1-c1csc(-c2cccnc2)n1` gave Shiga inhibitor 37.8*, CHX counter 47.8*, NS1 function inh 0.9%, Giardia FBPA inh -7.6% and LmPK inhibitor -1.8%.
For O=C(CS(=O)(=O)c1ccc(F)cc1)NCCS(=O)(=O)c1ccccc1 the results were Shiga inhibitor -6.1, CHX counter 0.7, NS1 function inh 5.2%, Giardia FBPA inh 0.1% and LmPK inhibitor 5.7%.
For Cc1ccc(NC(=O)[C@@H]2CCCN2S(=O)(=O)c2ccccc2F)cc1 the results were Shiga inhibitor -2.9, CHX counter -2.7, NS1 function inh -3.6%, Giardia FBPA inh -2.0% and LmPK inhibitor -1.3%.
For O=C(O)c1ccc(NC(=O)c2ccc(COc3ccccc3)o2)cc1 the results were Shiga inhibitor 55.2, CHX counter 17.0, NS1 function inh 3.1%, Giardia FBPA inh 4.6% and LmPK inhibitor 1.3%.
Cc1nc(NC(=O)CSc2nccn2C)sc1C(=O)N(C)C was read as Shiga inhibitor 42.7*, CHX counter 21.1*, NS1 function inh 3.3% and LmPK inhibitor -5.6%.
`O=C(Nc1nc(-c2ccccc2)cs1)c1ccc2c(c1)S(=O)(=O)c1ccccc1C2=O` gave Shiga inhibitor -15.6, CHX counter -1.9, NS1 function inh -0.3%, Giardia FBPA inh 4.0% and LmPK inhibitor -1.5%.
For COc1ccc2c(c1)C(c1ccc(C)o1)=NNC(c1ccccc1)=N2 the results were Shiga inhibitor 95.8*, CHX counter 42.5*, NS1 function inh 8.7%, Giardia FBPA inh -3.8% and LmPK inhibitor -2.3%.
`CCOC(=O)N1CCN(c2ccc(C(F)(F)F)cn2)CC1` gave Shiga inhibitor 27.8, CHX counter 20.5*, NS1 function inh 7.2%, Giardia FBPA inh 7.6% and LmPK inhibitor 1.3%.
For COc1ccc(C(=O)O/N=C(\N)c2ccccn2)cc1 the results were Shiga inhibitor -29.5, CHX counter -11.0, NS1 function inh -30.2%, Giardia FBPA inh 5.1% and LmPK inhibitor 12.6µM*.
`C=CCN1C(=O)C2(OCCCO2)c2cc(C)ccc21` gave Shiga inhibitor -3.8, CHX counter -2.0, NS1 function inh 11.4%, Giardia FBPA inh 3.8% and LmPK inhibitor 3.5%.
`CCNC(=O)Nc1nc2ccccc2s1` gave Shiga inhibitor 59.9*, CHX counter 43.7*, Giardia FBPA inh -4.5% and LmPK inhibitor -5.6%.
`OCCNC(=S)NC1CCCCC1` gave Shiga inhibitor 21.2, CHX counter -2.7, NS1 function inh 1.0%, Giardia FBPA inh 3.1% and LmPK inhibitor -3.9%.
